Screening results as filed in PubChem.
NALP3 yeast inh = blocks the NALP3 inflammasome reconstituted in yeast | Yeast reconstituted NLRP3/ASC/caspase-1, beta-gal luminescence, 24 h | inhibition, % at 10 µM | 330,000 compounds, 0.39% hits | AID 2825;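 active = inhibition of 50% or more; inactive = inhibition below 50%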
SUMO Mot1 rescue = blocks SUMOylation pathway, rescuing yeast Mot1-301 growth. S. cerevisiae Mot1-301 growth rescue, ATP luminescence, 38.5C; percent above DMSO median, 100 means doubled. growth rescue, % at 18.8 µM. 320,000 compounds, 1% hits. AID 2716;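 active = every valid replicate shows activation above 250% relative to neutral control wells; inactive = the rest, any valid replicate at or below 250%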
CHT block = inhibitors of human choline transporter CHT. B-score at 10 µM. 310,000 compounds, 0.86% hits. CHT-expressing cells, membrane potential dye, choline response; stronger effect = lower value. AID 488975;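 active = B-score over 3 SD under the library average, and starting fluorescence ratio not unusually high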;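 note: choline stimulus applied at its EC90 after an EC20 pre-addition; B-score computed on integrated fluorescence ratio after choline addition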
Target sequence (Q9GZV3 whole entry, looked up): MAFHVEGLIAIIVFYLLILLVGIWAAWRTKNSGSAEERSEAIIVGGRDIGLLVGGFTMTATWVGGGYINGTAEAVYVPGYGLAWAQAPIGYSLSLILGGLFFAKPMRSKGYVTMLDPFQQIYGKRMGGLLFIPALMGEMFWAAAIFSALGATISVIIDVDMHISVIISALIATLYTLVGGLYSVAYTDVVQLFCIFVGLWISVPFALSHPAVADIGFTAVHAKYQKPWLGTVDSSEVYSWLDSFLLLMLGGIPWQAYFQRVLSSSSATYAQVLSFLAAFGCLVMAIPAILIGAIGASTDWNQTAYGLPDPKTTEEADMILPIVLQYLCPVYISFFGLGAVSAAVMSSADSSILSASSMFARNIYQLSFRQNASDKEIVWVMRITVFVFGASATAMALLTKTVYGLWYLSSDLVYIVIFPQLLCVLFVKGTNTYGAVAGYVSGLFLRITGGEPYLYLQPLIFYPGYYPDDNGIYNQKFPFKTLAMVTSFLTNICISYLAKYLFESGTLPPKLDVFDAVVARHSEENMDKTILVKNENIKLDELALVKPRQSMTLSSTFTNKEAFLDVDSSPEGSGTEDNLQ
A1 inh = inhibitors of the anti-apoptotic protein A1, read as caspase activation | caspase activation, % (no concentration beside the values) | 330,000 compounds, 0.066% hits | MEF A1-2A-BIM cells, Caspase-Glo 3/7 luminescence, 3 h; percent of clofoctol response, vehicle zero;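 active = over half of replicate activation scores above 10%, or exactly half above 10 with the replicate mean above 10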
CHT allo act = human CHT allosteric activation; CHT-expressing cells, membrane potential dye, choline EC20; stronger effect = higher value; LV-AA mutant CHT in HEK293 cells; B-score at 10 µM; 310,000 compounds, 0.49% hits; AID 488977;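 active = initial fluorescence not abnormally high and integrated response B-score, plate-corrected, over 3 SD above library mean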
NALP1 inh = NALP1 inhibition. 280,000 compounds, 0.61% hits. inhibition, % at 10 µM. AID 2071. S. cerevisiae NALP1/ASC/caspase-1 growth, X-gal OD620, 72 h; in the data active = inhibition mostly above about 24%, no sharp cut-off; inactive = mostly below about 32%
CHT act confirm = confirmation of human choline transporter (CHT) activators | shares compounds with CHT allo act | CHT-expressing cells, membrane potential dye fluorescence (FDSS); % of choline EC20–EC90 response window; HEK293 expressing CHT LV-AA mutant; choline added at its EC20 | activation, % at 10 µM | 2,500 compounds, 91% hits | AID 504833;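 active = primary screen active, with duplicate mean activation above negative control mean plus 3 SD, cut at about 11% in these data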
HEK293 MP dye = counter-screen for CHT activators: effect in parental HEK293 cells; ratio readout change at 10 µM, hits read low; AID 623908; shares compounds with CHT allo act; membrane potential dye fluorescence (FDSS); measured after EC20 choline addition; 2,500 compounds, 62% hits;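 active = duplicate-averaged ratio beyond 3 SD from buffer wells, up or down, though filed actives are nearly all decreases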
A number is an active result; – = inactive; · = no result given. An excerpt weighted towards active compounds, which were near 3% of everything screened.

SMILES	NALP3 yeast inh	SUMO Mot1 rescue	CHT block	A1 inh	CHT allo act	NALP1 inh	CHT act confirm	HEK293 MP dye
Cc1noc(NC(=O)c2ccccc2)c1C#N	–	–	–	–	–	–	·	·
CCCc1nc2ccccc2c(C(=O)OC(C)C(=O)NCc2ccc3c(c2)OCO3)c1CC (configuration not stated)	–	–	–	–	7.7	–	36	–
COc1ccc(C(=O)c2c(-c3cccc(C)c3)oc3ccc(N4CCOCC4)cc23)cn1	–	–	–	–	–	–	·	·
CCOc1ccc(C2C(C(=O)c3ccco3)=C(O)C(=O)N2CCN2CCOCC2)cc1 (configuration not stated)	–	–	–	–	–	–	·	·
COc1ccc(-c2c(-c3cc(OC)c(OC)c(OC)c3)noc2C)cn1	–	–	–	–	6.67	–	33.2	–
CC(OC(=O)CC(NC(=O)c1ccccc1Cl)c1ccccc1)C(=O)Nc1cccc(Cl)c1Cl (configuration not stated)	–	–	–	–	–	–	31	–
CC[n+]1c(/C=C(/C)SC)sc2ccccc21	–	–	–	–	6.9	–	59	-24
CCN1/C(=C/c2ccc3cc(C)ccc3[n+]2CC)Sc2cc(C)c(C)cc21	–	·	·	·	·	–	·	·
CCc1ccc(NC(=O)c2cnc(SC)nc2C)cc1	–	–	–	–	–	–	·	·
COc1cc(OC)cc(C(=O)N[C@H](C(=O)NC2CCCc3ccccc32)C(C)C)c1 (some centres not stated)	–	–	·	–	·	·	·	·
CCOc1ccc(Cc2c(Cl)nc(SC)nc2N(C)C)cc1	–	–	–	–	6.4	–	28	–
CCC(C)(C)n1nnnc1C(c1ccccc1)N1CCc2ccccc2C1 (configuration not stated)	–	–	–	–	6.3	–	32	–
CCN(CC)CCSc1nnc2c3ccccc3n(CCc3ccccc3)c2n1	–	–	–	–	8.5	–	31	-35
CCOC(=O)c1nc2cc3n(c(CC(C)C)c-2c1C)CC(C)=C3C	–	–	–	–	–	–	44.4	-40.5
COc1cc(SC)ccc1C(=O)N1CCc2ccccc21	–	–	–	–	–	–	·	·
COc1ccc(C(=O)OCC2CC(c3ccccc3)=NO2)cc1OC (configuration not stated)	–	–	–	–	–	–	·	·
Cc1cc(/C=N\NC(=O)CC(=O)NC2CCCCC2)c(C)n1-c1cccc(Cl)c1Cl	–	–	–	–	12	–	23	–
Cc1ccc(C(=O)Nc2ccccc2N2CCCCC2)cc1	–	–	–	–	–	–	·	·
O=C(NNc1ccccc1C(F)(F)F)c1sccc1Br	–	–	–	–	–	–	·	·
CCCc1cc(=O)oc2cc(OCC(=O)NCCCn3ccnc3)ccc12	–	–	–	–	–	–	52	-31
CCN1CCN(c2nc(-c3cccs3)nc3ccccc23)CC1	–	–	–	–	7.1	–	43	-40
Nc1nnc(-c2cc3c(ccc4ccccc43)oc2=O)s1	·	·	·	·	·	–	·	·
O=C(Nc1ccc(Cl)cc1F)C1CCN(S(=O)(=O)c2cccc3nonc23)CC1	–	–	–	–	–	–	·	·
CCOc1ccc(-n2c(SCC(N)=O)nc3sc4c(c3c2=O)CCN(C)C4)cc1	–	–	–	–	–	–	38	-33
CN(C)CC(CCCCC(CN(C)C)C(=O)c1ccccc1)C(=O)c1ccccc1 (configuration not stated)	–	·	–	·	8.4	–	29	–
SMILES	NALP3 yeast inh	SUMO Mot1 rescue	CHT block	A1 inh	CHT allo act	NALP1 inh	CHT act confirm	HEK293 MP dye
CCCCNC(=O)COCc1cc(-c2ccc3c(c2)OCO3)on1	–	–	–	–	10.4	–	28.7	–
COc1ccc(-n2ncc3c2CC(C)(C)CC3NC(=O)c2cn[nH]c2)cc1 (configuration not stated)	–	–	–	–	–	–	·	·
COc1ccc(C(CNC(=O)c2oc3ccc(OC)cc3c2C)N2CCCC2)cc1 (configuration not stated)	–	–	–	–	–	·	·	·
C[n+]1ccc(C(=O)N/N=C/c2ccco2)cc1	–	–	–	–	7.12	–	63.6	-53.9
C[n+]1c2n(c3ccccc31)N=C(c1ccc(-c3ccccc3)cc1)CS2	–	–	–	–	7.9	–	40	-35
NNC(=O)c1ccc(COCC(F)(F)F)cc1	–	–	–	–	–	–	–	–
CCN(CC)S(=O)(=O)c1ccc(N2CCCC2)c(NC(=O)c2ccc(N3CCCC3=O)cc2)c1	–	–	–	–	–	·	·	·
C=CCn1c(SCc2ccc(Cl)cc2)nc2c1c(=O)[nH]c(=O)n2C	–	–	–	–	–	–	·	·
O=C(/C=C/c1ccco1)OCC(=O)N1CCCCC1	–	–	·	–	·	·	·	·
CSCCC(NC(=O)COc1ccccc1)C(=O)OC(C)C(=O)Nc1ccccc1C (configuration not stated)	–	–	–	–	–	·	·	·
COc1ccccc1C(CNc1ncnc2sc(C)c(C)c12)N(C)C (configuration not stated)	–	–	–	–	–	–	54	-52
CCOC(=O)c1oc2ccc(CNCCO)c(Cl)c2c1C	–	–	–	–	8.27	–	37.0	-28.8
CN(Cc1ccccc1)C(=O)COC(=O)CCN1C(=O)C2CC=CCC2C1=O (configuration not stated)	–	–	·	–	·	·	·	·
COc1cc(NC(=O)C2CC(c3cccc(OC)c3OC)=NO2)cc(OC)c1OC (configuration not stated)	–	–	–	–	–	·	·	·
COc1cc(/C=C2/C(=O)NN(c3ccc(C)c(Cl)c3)C2=O)cc([N+](=O)[O-])c1O	–	–	–	–	–	–	·	·
COc1ccc(-c2onc3ccc(C(=O)/C=C/N(C)C)cc23)cc1	–	–	–	–	–	–	·	·
N#CC1=C(N)Nc2ncnn2C1c1ccccc1 (configuration not stated)	–	–	–	–	–	–	·	·
O=C(NCCO)c1ccc(Oc2ccc(C(F)(F)F)cc2[N+](=O)[O-])cc1	–	–	–	–	–	–	·	·
CC/C(=C/c1sc2ccccc2[n+]1CC)SC	–	–	–	–	6.5	–	51	–
Cc1ccc(CN2CC(C(=O)N3CCN(S(=O)(=O)c4cccc(F)c4)CC3)CC2=O)cc1 (configuration not stated)	–	–	–	–	–	·	·	·
Cc1cccc(C)c1OCC(=O)Nc1cccc(-c2nnc(-c3ccccc3)o2)c1	–	–	–	–	–	–	29	–
CN1CCN(c2nc3ccccn3c(=O)c2C=C(C#N)C#N)CC1	–	–	–	–	–	–	50.4	-49.3
O=S(=O)(NC1CCN(Cc2ccccc2)CC1)c1cccc(S(=O)(=O)N2CCOCC2)c1	–	–	–	–	–	–	·	·
Cc1nc2ccccn2c1-c1ccnc(=S)[nH]1	–	–	–	–	6.8	–	37	-35
